# Results as given in doi:10.1101/2025.02.07.636106.
# Columns and labels:
# Histone deacetylase 1 = Histone deacetylase 1 (UniProt Q13547); test: cross-link between two proteins; affinity purification or IP with mass spectrometry; cross-linking mass spectrometry
# 14-3-3 protein epsilon = 14-3-3 protein epsilon (UniProt P62258); test: cross-linking mass spectrometry
# [1] = target: Calcineurin B homologous protein 1 (UniProt Q99653); test: cross-linking mass spectrometry
# [2] = target: Charged multivesicular body protein 1a (UniProt Q9HD42); test: cross-linking mass spectrometry
# Charged multivesicular body protein 1a, sequence (Q9HD42 whole entry): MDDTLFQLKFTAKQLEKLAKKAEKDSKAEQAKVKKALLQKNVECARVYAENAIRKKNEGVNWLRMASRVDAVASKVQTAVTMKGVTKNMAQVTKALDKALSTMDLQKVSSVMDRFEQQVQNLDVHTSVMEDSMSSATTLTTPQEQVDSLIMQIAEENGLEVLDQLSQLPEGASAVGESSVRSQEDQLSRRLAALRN
# [3] = target: Charged multivesicular body protein 3 (UniProt Q9Y3E7); test: cross-linking mass spectrometry
# Charged multivesicular body protein 3, sequence (Q9Y3E7 whole entry): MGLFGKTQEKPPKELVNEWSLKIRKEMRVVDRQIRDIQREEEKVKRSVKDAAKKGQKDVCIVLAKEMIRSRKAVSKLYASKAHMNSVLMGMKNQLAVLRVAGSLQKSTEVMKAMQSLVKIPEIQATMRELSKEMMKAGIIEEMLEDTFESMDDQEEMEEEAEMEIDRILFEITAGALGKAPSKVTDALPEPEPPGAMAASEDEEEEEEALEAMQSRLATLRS
# [4] = target: Charged multivesicular body protein 1b (UniProt Q7LBR1); test: cross-linking mass spectrometry
# Charged multivesicular body protein 1b, sequence (Q7LBR1 whole entry): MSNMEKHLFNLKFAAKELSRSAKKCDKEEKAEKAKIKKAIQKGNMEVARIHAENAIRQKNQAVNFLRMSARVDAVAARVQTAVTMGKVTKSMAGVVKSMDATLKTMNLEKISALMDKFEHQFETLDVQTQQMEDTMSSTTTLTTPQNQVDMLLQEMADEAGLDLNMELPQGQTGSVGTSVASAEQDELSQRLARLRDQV
# [5] = target: Melanoma inhibitory activity protein 2 (UniProt Q96PC5); test: cross-link between two proteins; cross-linking mass spectrometry
# [6] = target: Charged multivesicular body protein 4b (UniProt Q9H444); test: cross-linking mass spectrometry
# [7] = target: Endoplasmic reticulum resident protein 44 (UniProt Q9BS26); test: cross-linking mass spectrometry
# Integrin beta-5 = Integrin beta-5 (UniProt P18084); test: cross-linking mass spectrometry
# Laminin subunit gamma-1 = Laminin subunit gamma-1 (UniProt P11047); test: cross-linking mass spectrometry
# [8] = target: Splicing factor 3A subunit 1 (UniProt Q15459); test: cross-linking mass spectrometry
# [9] = target: Splicing factor 3B subunit 2 (UniProt Q13435); test: cross-linking mass spectrometry
# [10] = target: Splicing factor 3B subunit 5 (UniProt Q9BWJ5); test: cross-linking mass spectrometry
# Splicing factor 45 = Splicing factor 45 (UniProt Q96I25); test: cross-linking mass spectrometry
# Syntaxin-8 = Syntaxin-8 (UniProt Q9UNK0); test: cross-linking mass spectrometry
# [11] = target: U1 small nuclear ribonucleoprotein A (UniProt P09012); test: cross-linking mass spectrometry
# [12] = target: Vacuolar protein sorting-associated protein 16 homolog (UniProt Q9H269); test: cross-linking mass spectrometry
# [13] = target: Vacuolar protein sorting-associated protein 45 (UniProt Q9NRW7); test: cross-linking mass spectrometry
# Vacuolar protein sorting-associated protein 45, sequence (Q9NRW7 whole entry): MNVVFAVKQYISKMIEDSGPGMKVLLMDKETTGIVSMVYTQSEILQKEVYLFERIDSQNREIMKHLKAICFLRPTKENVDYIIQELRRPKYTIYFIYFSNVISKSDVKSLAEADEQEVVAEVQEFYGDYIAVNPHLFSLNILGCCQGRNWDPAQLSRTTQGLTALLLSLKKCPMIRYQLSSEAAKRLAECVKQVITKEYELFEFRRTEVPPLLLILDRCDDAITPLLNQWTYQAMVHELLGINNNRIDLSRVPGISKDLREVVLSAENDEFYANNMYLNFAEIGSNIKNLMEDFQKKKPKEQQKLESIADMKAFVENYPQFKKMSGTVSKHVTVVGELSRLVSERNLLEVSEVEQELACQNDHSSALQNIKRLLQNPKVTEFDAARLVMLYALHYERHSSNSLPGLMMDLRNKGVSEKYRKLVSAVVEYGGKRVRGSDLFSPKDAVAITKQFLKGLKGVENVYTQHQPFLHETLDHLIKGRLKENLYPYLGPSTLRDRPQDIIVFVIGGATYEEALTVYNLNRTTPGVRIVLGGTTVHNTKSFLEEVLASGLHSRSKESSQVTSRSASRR
# [14] = target: Vesicle transport through interaction with t-SNAREs homolog 1A (UniProt Q96AJ9); test: cross-linking mass spectrometry
# Vesicle transport through interaction with t-SNAREs homolog 1A, sequence (Q96AJ9 whole entry): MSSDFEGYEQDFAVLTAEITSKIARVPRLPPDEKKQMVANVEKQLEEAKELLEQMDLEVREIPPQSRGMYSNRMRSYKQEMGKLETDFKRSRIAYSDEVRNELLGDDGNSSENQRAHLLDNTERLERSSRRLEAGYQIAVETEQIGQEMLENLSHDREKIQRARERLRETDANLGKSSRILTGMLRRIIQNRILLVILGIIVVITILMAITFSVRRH
# [15] = target: Metastasis-associated protein MTA2 (UniProt O94776); test: cross-link between two proteins; cross-linking mass spectrometry
# [16] = target: Methyl-CpG-binding domain protein 2 (UniProt Q9UBB5); test: as above
# [17] = target: Methyl-CpG-binding domain protein 3 (UniProt O95983); test: as above
# Methyl-CpG-binding domain protein 3, sequence (O95983 whole entry, the tested form may be a part): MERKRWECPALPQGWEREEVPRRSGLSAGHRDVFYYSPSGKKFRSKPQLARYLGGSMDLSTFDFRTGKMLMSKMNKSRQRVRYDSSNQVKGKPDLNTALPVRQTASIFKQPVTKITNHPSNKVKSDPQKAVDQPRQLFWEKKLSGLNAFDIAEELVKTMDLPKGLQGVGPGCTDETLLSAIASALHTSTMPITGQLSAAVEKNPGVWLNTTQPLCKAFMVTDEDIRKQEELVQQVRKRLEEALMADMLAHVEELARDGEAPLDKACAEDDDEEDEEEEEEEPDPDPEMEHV
# Plexin-A1 = Plexin-A1 (UniProt Q9UIW2); test: as above
# [18] = target: Polyadenylate-binding protein 3 (UniProt Q9H361); test: as above
# [19] = target: Probable serine carboxypeptidase CPVL (UniProt Q9H3G5); test: as above
# [20] = target: Proteasome subunit beta type-3 (UniProt P49720); test: as above
# [21] = target: Putative elongation factor 1-alpha-like 3 (UniProt Q5VTE0); test: as above
# [22] = target: Putative heat shock protein HSP 90-alpha A4 (UniProt Q58FG1); test: as above
# RNA-binding protein Raly = RNA-binding protein Raly (UniProt Q9UKM9); test: as above
# [23] = target: SIR2 antiphage-like protein 2 (UniProt Q9NWS6); test: as above
# [24] = target: Serine palmitoyltransferase 2 (UniProt O15270); test: as above
# [25] = target: Serine/threonine-protein kinase MARK2 (UniProt Q7KZI7); test: as above
# [26] = target: Splicing factor 3B subunit 2 (UniProt Q13435); test: as above
# [27] = target: Structural maintenance of chromosomes protein 3 (UniProt Q9UQE7); test: as above
# [28] = target: Succinate dehydrogenase [ubiquinone] flavoprotein subunit, mitochondrial (UniProt P31040); test: as above
# THO complex subunit 2 = THO complex subunit 2 (UniProt Q8NI27); test: as above
# THO complex subunit 2, sequence (Q8NI27 whole entry, one chain of several): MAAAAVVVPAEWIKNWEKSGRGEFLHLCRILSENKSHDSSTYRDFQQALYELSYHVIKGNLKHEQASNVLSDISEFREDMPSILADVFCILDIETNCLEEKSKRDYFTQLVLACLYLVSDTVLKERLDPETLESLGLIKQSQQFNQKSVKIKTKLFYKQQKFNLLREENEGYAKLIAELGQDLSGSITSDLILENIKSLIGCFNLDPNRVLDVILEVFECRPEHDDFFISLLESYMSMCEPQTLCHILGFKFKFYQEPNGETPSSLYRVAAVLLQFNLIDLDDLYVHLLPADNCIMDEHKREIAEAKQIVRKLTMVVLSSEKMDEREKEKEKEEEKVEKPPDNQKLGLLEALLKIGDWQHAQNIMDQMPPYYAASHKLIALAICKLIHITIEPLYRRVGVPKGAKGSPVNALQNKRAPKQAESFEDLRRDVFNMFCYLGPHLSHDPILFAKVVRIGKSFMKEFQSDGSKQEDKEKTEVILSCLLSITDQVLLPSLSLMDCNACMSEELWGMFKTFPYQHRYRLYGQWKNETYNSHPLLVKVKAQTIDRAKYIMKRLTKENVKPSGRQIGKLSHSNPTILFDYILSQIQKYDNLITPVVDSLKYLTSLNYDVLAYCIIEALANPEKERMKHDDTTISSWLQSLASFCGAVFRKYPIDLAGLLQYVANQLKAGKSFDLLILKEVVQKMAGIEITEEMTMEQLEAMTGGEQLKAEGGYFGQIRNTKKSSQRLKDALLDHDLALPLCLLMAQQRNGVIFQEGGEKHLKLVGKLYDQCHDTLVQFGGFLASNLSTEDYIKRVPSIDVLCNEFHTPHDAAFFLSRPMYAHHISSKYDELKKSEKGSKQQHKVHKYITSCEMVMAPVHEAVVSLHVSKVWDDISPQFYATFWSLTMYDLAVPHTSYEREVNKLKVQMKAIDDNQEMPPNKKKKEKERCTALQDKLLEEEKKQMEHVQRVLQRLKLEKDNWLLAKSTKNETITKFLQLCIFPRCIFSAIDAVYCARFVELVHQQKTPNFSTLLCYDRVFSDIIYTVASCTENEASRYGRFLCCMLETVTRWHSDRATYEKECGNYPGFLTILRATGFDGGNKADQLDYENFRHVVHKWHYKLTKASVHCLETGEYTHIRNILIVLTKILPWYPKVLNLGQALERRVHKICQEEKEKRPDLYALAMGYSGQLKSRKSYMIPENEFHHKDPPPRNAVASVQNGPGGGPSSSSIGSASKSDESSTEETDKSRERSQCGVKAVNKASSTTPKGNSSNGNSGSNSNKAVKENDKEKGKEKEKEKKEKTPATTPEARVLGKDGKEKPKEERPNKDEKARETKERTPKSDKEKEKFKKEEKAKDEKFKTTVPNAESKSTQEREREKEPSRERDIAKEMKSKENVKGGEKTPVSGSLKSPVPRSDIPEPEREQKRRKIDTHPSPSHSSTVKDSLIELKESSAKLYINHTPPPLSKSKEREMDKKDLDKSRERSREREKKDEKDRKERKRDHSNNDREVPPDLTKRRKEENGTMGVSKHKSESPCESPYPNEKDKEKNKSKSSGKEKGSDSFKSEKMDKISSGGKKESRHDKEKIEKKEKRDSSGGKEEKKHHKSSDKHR
# THO complex subunit 3 = THO complex subunit 3 (UniProt Q96J01); test: as above
# [29] = target: Transcriptional repressor p66-beta (UniProt Q8WXI9); test: as above
# [30] = target: Transforming protein RhoA (UniProt P61586); test: as above
# [31] = target: V-type proton ATPase subunit D (UniProt Q9Y5K8); test: as above
# V-type proton ATPase subunit D, sequence (Q9Y5K8 whole entry): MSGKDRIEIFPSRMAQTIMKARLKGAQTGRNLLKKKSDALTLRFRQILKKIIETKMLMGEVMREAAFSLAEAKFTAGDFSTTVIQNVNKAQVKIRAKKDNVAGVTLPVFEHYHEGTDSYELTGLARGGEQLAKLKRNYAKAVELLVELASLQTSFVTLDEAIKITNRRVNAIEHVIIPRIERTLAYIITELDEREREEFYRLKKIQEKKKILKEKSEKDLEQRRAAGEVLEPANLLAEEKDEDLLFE
# MAP/microtubule affinity-regulating kinase 3, P27448, sequence (P27448 whole entry): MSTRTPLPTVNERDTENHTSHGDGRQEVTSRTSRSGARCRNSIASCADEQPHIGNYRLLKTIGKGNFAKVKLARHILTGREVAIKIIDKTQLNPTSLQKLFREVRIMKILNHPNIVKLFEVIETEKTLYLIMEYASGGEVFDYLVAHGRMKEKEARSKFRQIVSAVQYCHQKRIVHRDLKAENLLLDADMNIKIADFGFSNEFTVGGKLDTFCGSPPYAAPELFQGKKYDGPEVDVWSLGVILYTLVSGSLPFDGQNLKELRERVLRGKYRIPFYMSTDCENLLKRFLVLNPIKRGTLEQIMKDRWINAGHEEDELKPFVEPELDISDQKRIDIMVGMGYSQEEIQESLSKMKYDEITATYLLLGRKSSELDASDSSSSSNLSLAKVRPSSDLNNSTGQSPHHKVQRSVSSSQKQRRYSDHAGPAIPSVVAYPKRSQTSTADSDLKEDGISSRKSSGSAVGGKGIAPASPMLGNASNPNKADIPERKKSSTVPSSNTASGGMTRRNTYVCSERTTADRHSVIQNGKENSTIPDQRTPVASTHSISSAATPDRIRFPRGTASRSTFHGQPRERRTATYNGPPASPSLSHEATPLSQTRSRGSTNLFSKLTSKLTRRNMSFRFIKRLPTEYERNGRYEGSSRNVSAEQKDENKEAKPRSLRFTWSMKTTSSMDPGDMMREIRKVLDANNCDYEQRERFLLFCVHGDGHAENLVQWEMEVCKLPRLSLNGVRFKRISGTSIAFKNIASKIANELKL
# Homeobox protein Hox-B3, P14651, sequence (P14651 whole entry): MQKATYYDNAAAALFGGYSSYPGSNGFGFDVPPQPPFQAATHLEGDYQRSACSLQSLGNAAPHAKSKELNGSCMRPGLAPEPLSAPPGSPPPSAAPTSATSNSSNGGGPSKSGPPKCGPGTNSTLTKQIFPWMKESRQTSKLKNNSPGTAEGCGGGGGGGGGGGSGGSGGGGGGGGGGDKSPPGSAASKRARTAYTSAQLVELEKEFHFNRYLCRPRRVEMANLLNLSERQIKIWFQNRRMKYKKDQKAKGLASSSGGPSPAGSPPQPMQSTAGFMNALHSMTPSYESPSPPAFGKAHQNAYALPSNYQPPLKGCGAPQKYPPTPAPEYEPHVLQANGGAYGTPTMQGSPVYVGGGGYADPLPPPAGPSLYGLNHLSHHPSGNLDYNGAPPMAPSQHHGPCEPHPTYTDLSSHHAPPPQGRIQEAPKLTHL
# Rho-related GTP-binding protein RhoC, P08134, sequence (P08134 whole entry): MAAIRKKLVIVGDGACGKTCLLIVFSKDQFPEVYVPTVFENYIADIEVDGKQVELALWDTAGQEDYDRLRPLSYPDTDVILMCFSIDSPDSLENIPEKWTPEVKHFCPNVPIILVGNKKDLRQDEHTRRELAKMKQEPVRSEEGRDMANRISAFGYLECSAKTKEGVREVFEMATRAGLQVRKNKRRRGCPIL
substance,measurement,setting,value
"Paired amphipathic helix protein Sin3b, O75182",listed as a hit,Histone deacetylase 1,yes
"14-3-3 protein gamma, P61981",listed as a hit,14-3-3 protein epsilon,yes
"Glycerol-3-phosphate acyltransferase 4, Q86UL3",listed as a hit,[1],yes
"Charged multivesicular body protein 1b, Q7LBR1",listed as a hit,[2],yes
same,listed as a hit,[3],yes
"Charged multivesicular body protein 2a, O43633",listed as a hit,[2],yes
same,listed as a hit,[4],yes
same,listed as a hit,[3],yes
same,listed as a hit,[5],yes
"Programmed cell death 6-interacting protein, Q8WUM4",listed as a hit,[6],yes
"Peroxiredoxin-4, Q13162",listed as a hit,[7],yes
"Integrin alpha-V, P06756",listed as a hit,Integrin beta-5,yes
"Laminin subunit beta-1, P07942",listed as a hit,Laminin subunit gamma-1,yes
"Splicing factor 3A subunit 2, Q15428",listed as a hit,[8],yes
"U2 small nuclear ribonucleoprotein A', P09661",listed as a hit,[9],yes
"Splicing factor 3B subunit 3, Q15393",listed as a hit,[10],yes
"U2 snRNP-associated SURP motif-containing protein, O15042",listed as a hit,Splicing factor 45,yes
"Vesicle transport through interaction with t-SNAREs homolog 1B, Q9UEU0",listed as a hit,Syntaxin-8,yes
"U2 small nuclear ribonucleoprotein B'', P08579",listed as a hit,[11],yes
"Vacuolar protein sorting-associated protein 33A, Q96AX1",listed as a hit,[12],yes
"Syntaxin-16, O14662",listed as a hit,[13],yes
same,listed as a hit,[14],yes
"Alpha-soluble NSF attachment protein, P54920",listed as a hit,[14],yes
"U3 small nucleolar RNA-interacting protein 2, O43818",listed as a hit,[15],yes
"Metastasis-associated protein MTA2, O94776",listed as a hit,[16],yes
same,listed as a hit,[17],yes
"Coiled-coil domain-containing protein 7, Q96M83",listed as a hit,Plexin-A1,yes
"Polyadenylate-binding protein 4, Q13310",listed as a hit,[18],yes
"Protein ZBED11, P0CF97",listed as a hit,[19],yes
"Proteasome subunit beta type-5, P28074",listed as a hit,[20],yes
"Elongation factor 1-beta, P24534",listed as a hit,[21],yes
"Putative heat shock protein HSP 90-beta 2, Q58FF8",listed as a hit,[22],yes
"RNA-binding Raly-like protein, Q86SE5",listed as a hit,RNA-binding protein Raly,yes
"Protein disulfide-isomerase, P07237",listed as a hit,[23],yes
"Serine palmitoyltransferase 1, O15269",listed as a hit,[24],yes
"MAP/microtubule affinity-regulating kinase 3, P27448",listed as a hit,[25],yes
"Microtubule-associated protein 1B, P46821",listed as a hit,[26],yes
"Titin, Q8WZ42",listed as a hit,[27],yes
"Homeobox protein Hox-B3, P14651",listed as a hit,[28],yes
"Flotillin-2, Q14254",listed as a hit,THO complex subunit 2,yes
"THO complex subunit 5, Q13769",listed as a hit,THO complex subunit 3,yes
"Interferon-inducible double-stranded RNA-dependent protein kinase activator A, O75569",listed as a hit,[29],yes
"Rho-related GTP-binding protein RhoC, P08134",listed as a hit,[30],yes
"Frizzled-9, O00144",listed as a hit,[31],yes
